# Where “and” joins values, the source holds several entries; their conditions need not be identical. Equal entries are not always repeated. Structures can show the parent of a compound that is named as a salt. Among all 5,800 compounds or so, about 620 (11%) showed activity. Shown is part of a subset that was picked to be rich in actives. A number with no mark means an inactive call.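 The calls were made as follows: active = score above a cut-off or among the top three wells of a plate; in these data no inactive exceeds 0.85.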
# Tested on: primary human hepatic stellate cells (donor 1)
# Assay: scaled lipid accumulation score (0 = DMSO-like, 1 = nortriptyline-like); higher = stronger HSC inactivation (lipid re-accumulation), active = hit call of the paper
# Details: 48 h
# [1] = library stock concentration: 10 mM
# [2] = library stock concentration: 1 mM
# [3] = library stock concentration: 3.33 mM
# [4] = library stock concentration: 80 uM
# [5] = library stock concentration: 400 uM
# [6] = library stock concentration: 2 mM
# [7] = library stock concentration: 6.3 mM
# [8] = library stock concentration: 6.2 mM
compound,measurement,setting,value
CCCCCCOc1ccccc1C(N)=O [Exalamide],scaled lipid accumulation score,[1],≤ -0.027
CNCCCCOc1ccccc1Cc1ccccc1.Cl [Bifemelane hydrochloride],scaled lipid accumulation score,[1],1.41 (active)
COC(=O)c1c(C)[nH]c(C)c1C(=O)c1ccccc1Cc1ccccc1,scaled lipid accumulation score,[1],0.13 and 0.001
CNCCCCOc1ccccc1Cc1ccccc1 [Bifemelane],scaled lipid accumulation score,[1],1.08 (active)
CCOC(=O)c1c(Cc2cccc(Cl)c2)[nH]c2c1cc(O)c1ccccc12,scaled lipid accumulation score,[2],≤ 0
CC/C=C\C/C=C\C/C=C\CCCCCCCC(=O)NCCO [.alpha.-Linolenoyl Ethanolamide],scaled lipid accumulation score,[2],0.006
CCOc1nc(NC(=O)Cc2cc(OC)ccc2OC)cc(N)c1C#N [JNK Inhibitor VIII],scaled lipid accumulation score,[3],≤ 0
CNc1cc(OC)c(C(=O)NC2CCN(Cc3ccccc3)C2C)cc1Cl (stereo not drawn) [Nemonapride],scaled lipid accumulation score,[1],0.728
NC(=O)Nc1sc(-c2ccccc2)cc1C(N)=O [IKK-2 Inhibitor VI],scaled lipid accumulation score,[3],≤ 0
COc1cccc(CCc2ccccc2OCC[C@@H]2C[C@@H](O)CN2C)c1.Cl,scaled lipid accumulation score,[1],1.18 (active)
OCc1c[nH]c2ccccc12 [Indole-3-carbinol],scaled lipid accumulation score,[3],≤ 0
same,scaled lipid accumulation score,[1],≤ 0
c1ccc2c(Cc3c[nH]c4ccccc34)c[nH]c2c1 [Diidolylmethane],scaled lipid accumulation score,[2],≤ -0.021
OC1(c2ccc(Cl)cc2)CCN(Cc2c[nH]c3ccccc23)CC1,scaled lipid accumulation score,[1],1.17 (active)
CC[C@@H](CC[C@@H](C)[C@H]1CC[C@H]2[C@@H]3CCC4C[C@@H](O)CC[C@]4(C)[C@H]3CC[C@]12C)C(C)C (stereo partly drawn) [Beta-sistosterol],scaled lipid accumulation score,,≤ 0
"COc1cc(OC)cc(OC)c1 [1,3,5-trimethoxybenzene]",scaled lipid accumulation score,[1],≤ 0
COc1ccc2nc3n[nH]c(C)c3c(NCCOCCO)c2c1,scaled lipid accumulation score,[4],≤ -0.001
same,scaled lipid accumulation score,[5],≤ -0.001
same,scaled lipid accumulation score,[6],≤ -0.001
same,scaled lipid accumulation score,[3],0.203
same,scaled lipid accumulation score,[1],0.021
COc1ccc(-c2ccc3ncc4c(c3c2)n(-c2ccc(N3CCNCC3)c(C(F)(F)F)c2)c(=O)n4C)cn1.O=C(O)/C=C\C(=O)O,scaled lipid accumulation score,[5],0.909 (active)
COc1cc(OC)cc(-c2ccc3ncc4ccc(=O)n(-c5ccc(N6CCNCC6)c(C(F)(F)F)c5)c4c3c2)c1,scaled lipid accumulation score,[4],0.045
same,scaled lipid accumulation score,[5],0.305
same,scaled lipid accumulation score,[6],0.652
same,scaled lipid accumulation score,[1],0.426
COc1ccc(-c2ccc3ncc4c(c3c2)n(-c2ccc(N3CCNCC3)c(C(F)(F)F)c2)c(=O)n4C)cn1,scaled lipid accumulation score,[4],0.133
same,scaled lipid accumulation score,[6],0.546
same,scaled lipid accumulation score,[3],0.237
same,scaled lipid accumulation score,[1],≤ 0 and 0.223
S=c1[nH]c(-c2ccccc2)cn1-c1ccccc1,scaled lipid accumulation score,[1],≤ -0.07
Nc1c2c(nc3c1CCC3)CCCC2,scaled lipid accumulation score,[1],≤ 0
CCCCCCCCCCCCCCCCOC[C@H](COP(=O)([O-])OCC[N+](C)(C)C)OC(=O)CCCCCCCC(=O)O [Azelaoyl PAF],scaled lipid accumulation score,[2],≤ 0
CC(CN1c2ccccc2Sc2ccccc21)N(C)C (stereo not drawn) [Phenergan],scaled lipid accumulation score,[1],0.649
CN(C)CCCN1c2ccccc2Sc2ccc(Cl)cc21 [Chlorpromazine hydrochloride],scaled lipid accumulation score,,0.717
same,scaled lipid accumulation score,[1],0.259
CN(C)CCCN1c2ccccc2Sc2ccc(Cl)cc21,scaled lipid accumulation score,[1],0.711
CC(CN1c2ccccc2Sc2ccccc21)N(C)C.Cl (stereo not drawn) [Promethazine hydrochloride],scaled lipid accumulation score,[1],0.888 (active)
CN(C)CCCN1c2ccccc2Sc2ccc(Cl)cc21 [Chlorpromazine] [listing 1 of 2 here],scaled lipid accumulation score,[7],1.09 (active)
CC(CN1c2ccccc2Sc2ccccc21)N(C)C (stereo not drawn) [Promethazine HCl],scaled lipid accumulation score,[3],≤ 0
same,scaled lipid accumulation score,library stock concentration: 7 mM,0.609
same,scaled lipid accumulation score,[1],0.62
CC(CN1c2ccccc2Sc2ccccc21)N(C)C (stereo not drawn) [Promethazine hydrochloride],scaled lipid accumulation score,,0.571
same,scaled lipid accumulation score,[8],0.655
same,scaled lipid accumulation score,[1],0.748
CN(C)CCCN1c2ccccc2Sc2ccccc21 [Promazine hydrochloride],scaled lipid accumulation score,,0.365
same,scaled lipid accumulation score,[8],0.834
same,scaled lipid accumulation score,[1],0.324
CCN(CC)C(C)CN1c2ccccc2Sc2ccccc21 (stereo not drawn) [Ethopropazine hydrochloride],scaled lipid accumulation score,,0.644
same,scaled lipid accumulation score,library stock concentration: 5.7 mM,0.667
same,scaled lipid accumulation score,[1],0.301 and 0.673
CN(C)CCCN1c2ccccc2Sc2ccc(Cl)cc21.Cl [Chlorpromazine HCl],scaled lipid accumulation score,[1],0.833 (active)
CN(C)CCCN1c2ccccc2Sc2ccc(Cl)cc21 [Chlorpromazine] [listing 2 of 2 here],scaled lipid accumulation score,[1],0.466
CN(C)CCCN1c2ccccc2Sc2ccccc21.Cl [Promazine hydrochloride],scaled lipid accumulation score,[1],0.923 (active)
CN(C)CCCN1c2ccccc2Sc2ccc(Cl)cc21 [Chlorpromazine HCl],scaled lipid accumulation score,[3],0.38
same,scaled lipid accumulation score,[7],0.53
CCCCCC(O)C=CC1C(O)CC(O)C1CC=CCCCC(=O)OC (stereo not drawn) [Prostaglandin F2.alpha. methyl ester],scaled lipid accumulation score,[2],≤ 0
Nc1ncnc2c1nc(Br)n2[C@@H]1O[C@@H]2COP(=O)(O)O[C@H]2[C@H]1O [8-Bromo-cAMP],scaled lipid accumulation score,library stock concentration: 12.3 mM,0.137
"Nc1ncnc2c1nc(Br)n2[C@@H]1O[C@@H]2COP(=O)(O)O[C@H]2[C@H]1O [8-Bromo-cAMP, sodium salt]",scaled lipid accumulation score,[1],≤ -0.006
CC(NC(=O)c1ccccc1/N=C/c1c(O)ccc2ccccc12)c1ccccc1 (stereo not drawn) [Sirtinol],scaled lipid accumulation score,[3],0.008
same,scaled lipid accumulation score,[1],0.024 and ≤ -0.001
CCCCCCCCCCCCCCCCOC[C@H](COP(=O)([O-])OCC[N+](C)(C)C)OC [2-O-methyl PAF C-16],scaled lipid accumulation score,[2],≤ 0
CCCCC[C@H](O)/C=C/[C@H]1CC[C@H](O)[C@@H]1C/C=C\CCCC(=O)O [11-deoxy Prostaglandin F2.alpha.],scaled lipid accumulation score,[2],≤ 0
"CCCCCCC(=O)SC[C@H](COP(=O)([O-])OCC[N+](C)(C)C)SC(=O)CCCCCC [1,2-bis(heptanoylthio) Glycerophosphocholine]",scaled lipid accumulation score,[2],≤ 0
"CNC(=O)[C@H](Cc1c[nH]c2ccccc12)NC(=O)[C@@H](CC(=O)NO)CC(C)C [Ilomastat (GM6001, Galardin)]",scaled lipid accumulation score,[3],≤ -0.009
same,scaled lipid accumulation score,[1],≤ 0
CNC(=O)[C@H](Cc1c[nH]c2ccccc12)NC(=O)[C@@H](CC(=O)NO)CC(C)C,scaled lipid accumulation score,library stock concentration: 12.9 mM,≤ -0.009
NC(=O)N1c2ccccc2CC(O)c2ccccc21 (stereo not drawn) [Licarbazepine],scaled lipid accumulation score,[1],0.008
O=c1c(O)c(-c2ccc(O)c(O)c2)oc2cc(O)c(O)c(O)c12 [Quercetagetin],scaled lipid accumulation score,[3],≤ 0
O=C(O)C(Cc1c[nH]c2ccccc12)N1C(=O)c2ccccc2C1=O (stereo not drawn),scaled lipid accumulation score,[4],≤ 0
same,scaled lipid accumulation score,[5],≤ 0
same,scaled lipid accumulation score,[6],≤ 0
same,scaled lipid accumulation score,[3],≤ 0
same,scaled lipid accumulation score,[1],0.017 and ≤ 0
C#CCOc1ccccc1CCCCCC(=O)NS(C)(=O)=O,scaled lipid accumulation score,[2],0.013
O=C1CCc2ccc(OCCCCN3CCN(c4cccc(Cl)c4Cl)CC3)cc2N1,scaled lipid accumulation score,[1],0.964 (active)
O=C1CCc2ccc(OCCCCN3CCN(c4cccc(Cl)c4Cl)CC3)cc2N1 [Aripiprazole],scaled lipid accumulation score,[3],≤ 0
same,scaled lipid accumulation score,library stock concentration: 4.5 mM,0.238 and 0.464
same,scaled lipid accumulation score,[1],0.827
O=C1CCc2cc(OCCCCc3nnnn3C3CCCCC3)ccc2N1 [Cilostazol],scaled lipid accumulation score,,≤ 0
same,scaled lipid accumulation score,[3],≤ 0
same,scaled lipid accumulation score,library stock concentration: 5.4 mM,≤ 0
Cn1sc(=O)n(Cc2ccccc2)c1=O [GSK-3b Inhibitor I],scaled lipid accumulation score,[3],≤ 0
Cc1ccc(NC2=CC(=O)c3sc(C)nc3C2=O)cc1 [Cdk4 Inhibitor III],scaled lipid accumulation score,[3],0.942 (active)
Cc1ccc(NC2=CC(=O)c3sc(C)nc3C2=O)cc1 [Ryuvidine],scaled lipid accumulation score,[1],0.904 (active)
O=C(O)[C@]1(Cc2cccc(Nc3nccs3)n2)CC[C@@H](Oc2cccc(Cl)c2F)CC1,scaled lipid accumulation score,[3],≤ 0
same,scaled lipid accumulation score,[1],0.039
CCC[C@H](NC(=O)[C@@H]1[C@H]2CCC[C@H]2CN1C(=O)[C@@H](NC(=O)[C@@H](NC(=O)c1cnccn1)C1CCCCC1)C(C)(C)C)C(=O)C(=O)NC1CC1 [Telaprevir (VX-950)],scaled lipid accumulation score,[3],≤ 0
same,scaled lipid accumulation score,[1],≤ 0
CCCCCCCCCCCCCCCCOC[C@H](COP(=O)([O-])OCC[N+](C)(C)C)OC(=O)NC [Methylcarbamyl PAF C-16],scaled lipid accumulation score,[2],≤ 0
O=C(O)CCC/C=C\C[C@H]1[C@@H](/C=C/[C@@H](O)CCc2ccccc2)[C@H](O)C[C@@H]1O [8-iso-17-phenyl trinor Prostaglandin F2.alpha.],scaled lipid accumulation score,[2],≤ 0
O=C1CC2(CCCC2)CC(=O)N1CCCCNCC1COc2ccccc2O1 (stereo not drawn),scaled lipid accumulation score,[1],0.376
CNC(C)C(=O)NC(C(=O)N1CCCC1C(=O)NC(C(=O)NCCCCCCNC(=O)C(NC(=O)C1CCCN1C(=O)C(NC(=O)C(C)NC)C1CCCCC1)C(c1ccccc1)c1ccccc1)C(c1ccccc1)c1ccccc1)C1CCCCC1 (stereo not drawn),scaled lipid accumulation score,[3],0.26
same,scaled lipid accumulation score,[1],0.061
Cl.O=C(NCCCN1CCCCCC1)C(c1ccccc1)C1CCCCC1 (stereo not drawn),scaled lipid accumulation score,[1],0.897 (active)
CCN(CC)CCOC(=O)C(c1ccccc1)C1CCCCC1 (stereo not drawn) [Drofenine hydrochloride],scaled lipid accumulation score,,0.317
same,scaled lipid accumulation score,[1],0.335
CN1CC(O)C(O)C(O)C1CO (stereo not drawn) [N-Methyl-1-deoxynojirimycin],scaled lipid accumulation score,[1],≤ -0.07
